A selection: hits, their analogues and other compounds. The true share with any hit is near 7.9%.
HCV inh = HCV inhibition. Huh7.5.1 HCVcc-Cre infection, luciferase reporter, 44 h. Potency, µM (top dose mostly 41.8 µM), for inactives: top-dose activity change, negative = inhibition, hits mostly inhibitors. 3.4% of 340,000 active; active = well fitted inhibition curve with a large enough effect; inconclusive = small, poorly fitted or top-dose-only effect, or another doubt; inactive = no such curve, though single readings can be large or run the other way; also: potency is read from the fitted curve at half-maximal effect
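Cells seeded at 1,000/well and cultured 4 h, then compounds added followed by HCVcc-Cre virus (~0.5 moi). After 44 h further culture, luciferase substrate was added, plates held 15 min at room temperature, and luminescence read for 15 sec.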
LASV entry inh = Lassa virus entry inhibition; Lassa virus pseudotype entry inhibition, cell reporter; Potency, µM (titrated, usually from 37.9 µM), for inactives: at the top dose activity change, negative = inhibition, most hits filed as inhibitors; 1.2% of 300,000 active; calls by dose curve; tested in HEK293 cells; also: potency is read from the fitted curve at half-maximal effect; nearly all actives have a fitted effect of over 50% in size
Marburg entry inh = Marburg virus entry inhibition. Marburg virus pseudotyped entry inhibition, cell reporter. Potency, µM (doses to about 37.8 µM), inactives show at the top dose activity change, negative = inhibition, most hits filed as inhibitors. 1.8% of 300,000 active. AID 540276; calls by dose curve; tested in HEK293 cells; also: potency is read from the fitted curve at half-maximal effect
FMDV inh = foot and mouth disease virus antiviral activity; FMDV antiviral cell-based qHTS; Potency, µM (titrated, usually from 57.9 µM), for the others: at the top dose activity change, negative = inhibition, most hits filed as inhibitors; 1.2% of 410,000 active; calls by dose curve; tested in HEK293T cells; also: read-out not given here; potency is read from the fitted curve at half-maximal effect; nearly all actives have a fitted effect of over 45% in size
HCMV inh = human cytomegalovirus inhibition; activity change, negative = inhibition, % at 57.5 µM; HFF cells, HCMV-luciferase reporter, 72 h; active compounds read low; 4.5% of 410,000 active; in the data active = activity change below about -60%; inconclusive = no clear call, values can overlap the other calls; inactive = above about -39%
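Steps: HFFs plated, 16 h 37C; compounds added; HCMV-luciferase added to MOI 1 PFU/cell; 72 h 37C; OneGlo reagent, 5 min room temperature; luminescence read, normalized to controls.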
* = called active by the depositor; ? = inconclusive; . = not tested or not shown; [ ] = another dose, or the depositor's remark. % is scaled to controls: 0 for no effect and ±100 for the full control effect.

SMILES | HCV inh | LASV entry inh | Marburg entry inh | FMDV inh | HCMV inh
Oc1cccc(/C=N/NC(=S)Nc2cccnc2)c1O | ? | 21µM* | ? | 59% | 91
Cc1cc(C)nc(N2CCN(c3ccc(F)cc3)CC2)n1 | 10µM* | . | . | 24% | -24
O=c1c(Cl)c(Cl)cnn1Cc1nnc(-c2ccccc2Br)o1 | ? | -17%[46.1 µM] | ? | ? | -99*
COC(=O)/C=c1/s/c(=C(/C#N)C(=O)N2CCCCC2)n(-c2ccccc2)c1=O | 2% | 3% | -33% | -15% | -69*
COc1cc(/C=N/Nc2nc(Nc3ccc(C)cc3)nc(-n3nc(C)cc3C)n2)cc(OC)c1OC | ? | ? | ? | -7% | 21
O=C(Nc1cnn(Cc2ccc(Cl)cc2)c1)c1cccs1 | -14% | . | . | 4% | -15
COc1ccc(Cl)cc1NC(=O)CSC1=Nc2ccccc2C2=NC(CCC(=O)NCc3ccco3)C(=O)N12 (stereo not given) | . | 0%[46.1 µM] | 10%[46.1 µM] | -19% | -5
COc1cc(/C=C2\CCC(C3CCCC3)C2=O)cc(OC)c1OC (stereo not given) | -29% | 0%[46.1 µM] | ? | 15% | ?
COc1ccc(N2CCN(C(=O)c3cc4c(C)nc5ccccc5c4o3)CC2)cc1 | ? | . | . | ? | -100*
COc1ccc(OC)c(NC(=O)CCc2nc(-c3ccc(C)cc3)no2)c1 | . | -1%[46.1 µM] | 1%[46.1 µM] | -20% | -32
COc1nc(N=C(N)N)nc2ccc(C)cc12 | ? | . | -6% | . | -102*
NNc1nc(C(F)(F)F)nc2ccccc12 | 11% | -17% | 1%[46.1 µM] | -1% | 22
COC(=O)C1=C(C)NC(C)=C(C(=O)OCC2CCCO2)C1c1ccc(Cl)c([N+](=O)[O-])c1 (stereo not given) | . | . | . | . | 11
O=C(c1ccc(CSc2nc3ccncc3[nH]2)cc1)N1CCN(c2cccc(Cl)c2)CC1 | 7.9µM* | 26µM* | ? | ? | -90*
Cc1ccc(C)c(NC(=O)Cn2cc(C(=O)c3cccs3)c3ccccc32)c1 | . | ? | ? | ? | -27
CCN(CC)CCCC(C)NC(=O)c1c(NC(=O)c2ccccc2)sc2c1CCCC2 (stereo not given) | 10µM* | . | . | 10% | -27
CCN(CC)CCNC(=O)C(Cl)=C1C(Cl)=C(Cl)C(Cl)=C1Cl | ? | ? | ? | 22µM* | -76*
CC(C)c1ccc(NC(=O)Cn2nnc(C(=O)NCc3ccc(Cl)cc3)c2N)cc1 | . | 23%[46.1 µM] | . | 0% | 29
CC(=O)Nc1ccc(NS(=O)(=O)c2ccc(-c3cnc(C4CC4)o3)cc2)cc1 | ? | ? | ? | 3% | 0
CC(=O)c1cccc(Nc2c3c(nc4nc(-c5cccs5)nn24)CCCC3)c1 | . | -7%[46.1 µM] | . | -16% | 56
CCn1c(C)c(C)c2cc(C(=O)NCCCN3CCCC3)ccc21 | -19% | . | . | -7% | -28
Cc1ccc(Cn2c(C(=O)O)c(CNCc3ccc(C)o3)c3ccc(C)cc32)cc1 | . | 15%[46.1 µM] | . | -20% | 6
O=C(Nc1nc2n(n1)C(c1ccc(F)cc1)C=C(c1ccccc1)N2)c1ccc(Cl)cc1 (stereo not given) | . | -1%[46.1 µM] | -18%[46.1 µM] | -24% | -29
O=C(Nc1ccc(-c2nc3cc(NC(=O)c4cccs4)ccc3o2)cc1)c1cccs1 | 11µM* | 15µM* | 8.2µM* | 4% | -70*
Cc1c(Cl)cccc1NC(=O)Nc1c[nH]c(=O)[nH]c1=O | . | 25%[46.1 µM] | . | 10% | -16
SMILES | HCV inh | LASV entry inh | Marburg entry inh | FMDV inh | HCMV inh
CCCCCOc1ccc(NC(=O)Cn2c(-c3cncs3)nc3ccccc32)cc1 | . | 10%[46.1 µM] | -8%[46.1 µM] | -8% | -64*
CC(C)CCn1c(=O)c2sccc2n2c(CCCC(=O)NC(C)C)nnc12 | . | 10%[46.1 µM] | . | 2% | ?
S=C(NC1CCCCC1)N1CCn2cccc2C1c1cccnc1 (stereo not given) | -8% | ? | 8.9µM* | -7% | -32
O=C(Nc1cccc(S(=O)(=O)Nc2ccccc2Cl)c1)c1ccc(Cl)nc1 | ? | ? | ? | 28µM* | -86*
CCCCOc1ccc(C2=CSC3=NCCN23)cc1[N+](=O)[O-] | ? | -27% | 22µM* | -18% | 101
COc1ccc(NC(=O)Cn2c(SCc3c(F)cccc3Cl)nc3ccncc32)cc1OC | . | ? | 22%[46.1 µM] | -15% | 2
O=C(Nc1ncccc1O)c1cc2ccccc2o1 | 2% | 1.3µM* | ? | ? | -1
CCOc1ccc(CCN2C(=S)N([C@@H](CC(C)C)CN3CCC[C@@H]3CN3C(=S)NC[C@@H]3CC(C)C)C[C@@H]2Cc2ccc(O)cc2)cc1 | . | . | . | -22% | -98*

Bioassay records as filed in PubChem.
